Reference: PubChem BioAssay AID1159580 (chemical genetic matrix, 2015)
Among all 5,500 compounds or so, about 2,000 (36%) were called active. Not shown: some 18% with an inconclusive outcome. Rule as the data show it: active = normalized growth mostly below about 0.91 (no sharp cut-off); inconclusive = no clear call, values can overlap the other calls; inactive = mostly above about 0.92. The list shows a part of the results.

Test: chemical genetic growth profiling, strain panel (AID 1159580);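 also: tested at 20 µM; growth read once vehicle control cultures reached saturation at 30 °C; 1 = growth at the plate median or of vehicle wells; lower values mean less growth of the strain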
Settings: S. cerevisiae deletion strains, growth OD
[1] = locus YAL013W, strain DEP1, hits give low values
[2] = locus YBR229C, strain ROT2, hits give low values
[3] = locus YCL061C, strain MRC1, hits give low values
[4] = locus YDL101C, strain DUN1, hits give low values
[5] = locus YDL134C, strain PPH21, hits give low values
[6] = locus YDR150W, strain NUM1, hits give low values
[7] = locus YEL061C, strain CIN8, hits give low values
[8] = locus YGR078C, strain PAC10, hits give low values
[9] = locus YHR030C, strain SLT2, hits give low values
[10] = locus YHR087W, strain rtc3, hits give low values
[11] = locus YJR043C, strain POL32, hits give low values
[12] = locus YJR075W, strain HOC1, hits give low values
[13] = locus YKL190W, strain CNB1, hits give low values
[14] = locus YLR039C, strain RIC1, hits give low values
[15] = locus YLR058C, strain SHM2 (second series), hits give low values
[16] = locus YLR085C, strain ARP6, hits give low values
[17] = locus YLR262C, strain YPT6, hits give low values
[18] = locus YML094W, strain GIM5, hits give low values
[19] = locus YMR219W, strain ESC1, hits give low values
[20] = locus YMR263W, strain SAP30, hits give low values
[21] = locus YMR307W, strain GAS1, hits give low values
[22] = locus YNL153C, strain GIM3, hits give low values
[23] = locus YNL298W, strain CLA4 (second series), hits give low values
[24] = locus YNL322C, strain KRE1, hits give low values
[25] = locus YNR030W, strain Alg12, hits give low values
[26] = locus YPL055C, strain LGE1, hits give low values
[27] = locus YPL241C, strain CIN2, hits give low values
[28] = locus YPR135W, strain CTF4, hits give low values
[29] = locus YGR229C, strain SMI1, hits give low values

Measured: normalized growth

FC(F)(F)c1cnc(N2CCN(C(=S)Nc3ccccc3)CC2)c(Cl)c1
inactive: [1] 0.989 | [2] 1.01 | [3] 1 | [4] 0.999 | [5] 1.01 | [6] 0.963 | [7] 0.985 | [8] 0.993 | [9] 1.05 | [10] 1.03 | [11] 0.986 | [12] 1.02 | [13] 1.01 | [14] 0.984 | [15] 1.02 | [16] 1.03 | [17] 1.02 | [18] 0.952 | [19] 1.02 | [20] 0.982 | [21] 1 | locus YNL128W, strain TEP1, hits give low values 1.01 | [22] 0.972 | [23] 0.976 | [24] 1.01 | [25] 1 | locus YOL006C, strain TOP1, hits give low values 0.894 | [26] 0.938 | [27] 0.955 | [28] 0.981

CC(C)c1ccccc1NC(=S)N1CCN(c2ncc(C(F)(F)F)cc2Cl)CC1
inactive: [1] 1.02 | [2] 0.995 | [4] 0.985 | [6] 1.02 | [7] 1.01 | [8] 1.01 | [29] 0.963 | [9] 0.976 | [10] 1.02 | [11] 0.995 | [12] 0.972 | [15] 0.977 | [16] 1.1 | [18] 1.04 | [19] 0.992 | [20] 0.991 | [22] 1.02 | [23] 0.984 | [24] 0.998 | [25] 1.02 | [26] 1.13 | [27] 1.07 | [28] 1.17
active: [14] 0.761 | [17] 0.736

Cc1cc(C)cc(NC(=S)N2CCN(c3ncc(C(F)(F)F)cc3Cl)CC2)c1
inactive: [1] 1 | [2] 1.01 | [3] 1 | [4] 1 | [5] 0.986 | [6] 0.997 | [7] 1.01 | [8] 1 | [29] 0.976 | [9] 1.02 | [10] 1.01 | [11] 1.01 | [12] 0.996 | [13] 0.98 | [14] 1.04 | [15] 1.01 | [16] 0.99 | [17] 1.03 | [18] 1.02 | [19] 0.999 | [20] 1 | [21] 0.907 | [22] 1.01 | [23] 1.06 | [24] 0.998 | [25] 1.02 | [26] 1.03 | [27] 0.886 | [28] 1
